JMJD2A Tudor = JMJD2A Tudor domain (human) inhibition; O75164; AlphaScreen JMJD2A-Tudor / H3K4me3 peptide binding; Potency, µM (series often up to 114 µM), without a hit: at the top dose activity change, negative = inhibition, usual class: inhibitors; 390,000 tested, 4.4% active; further: on the % scale 0 is the no-effect control and ±100 the full control effect; nearly all actives have a fitted effect of over 50% in size
PLK1 PBD block = PLK1 (human) polo-box domain binding inhibition. AID 720504. 360,000 tested, 2.8% active. Plk1 PBD binding of FITC phosphopeptide, fluorescence polarization. Potency, µM, for inactives: max response, negative = inhibition, most hits filed as inhibitors. P53350; further: series mostly up to about 57 µM; on the % scale 0 is the no-effect control and ±100 the full control effect; nearly all actives have a fitted effect of over 65% in size
HP1b binding inh = blocks HP1-beta chromodomain binding to methylated histone tails; AlphaScreen HP1-beta / biotin-H3K9me3 peptide binding; Potency, µM (series often up to 114 µM), for the others: at the top dose activity change, negative = inhibition, actives largely listed as inhibitors; 390,000 tested, 0.56% active; further: nearly all actives have a fitted effect of over 70% in size
Target sequence (P83916 whole entry, looked up): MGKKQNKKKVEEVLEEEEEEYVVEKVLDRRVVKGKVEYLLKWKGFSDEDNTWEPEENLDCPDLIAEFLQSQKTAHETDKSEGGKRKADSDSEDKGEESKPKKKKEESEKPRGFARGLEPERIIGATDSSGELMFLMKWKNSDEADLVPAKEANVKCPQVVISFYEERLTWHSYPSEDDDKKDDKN
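HP1-beta protein (50 nM final) preincubated 30 min at room temperature with biotinylated H3(1-18)K9me3 peptide (50 nM) in PBS pH 7.4, 0.01% Tween-20, then compound added for 30 min. AlphaScreen streptavidin donor/nickel chelate acceptor beads (10 ug/mL final), 30 min dark, luminescence read.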
Sfp PPTase inh = inhibitors of Bacillus subtilis Sfp phosphopantetheinyl transferase | Q9F4F7 | Biochemical Sfp PPTase activity, qHTS | Potency, µM, inactives show largest response in the series, negative = inhibition, hits mostly inhibitors | 310,000 tested, 3.5% active | AID 1490;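 further: the enzyme is Sfp with the accession as filed and its product quenches rhodamine fluorescence; 0% = enzyme reaction without inhibitor and -100% = no enzyme wells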
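Buffer: 50 mM Hepes-Na pH 7.6, 10 mM MgCl2, 0.01% Nonidet P-40, 0.01% BSA. Enzyme 15 nM, pre-exposed to compound 15 min; substrates then added and fluorescence change tracked over 30 min.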
G9a block = blocks human histone lysine methyltransferase G9a | Q96KQ7 | G9a H3K9 monomethylation, AlphaScreen, 2 h | Potency, µM (titrated, usually from 102 µM), without a hit: at the top dose activity, negative = inhibition, most hits filed as inhibitors | 350,000 tested, 8.8% active; further: on the % scale 0 is the no-effect control and ±100 the full control effect; nearly all actives have a fitted effect of over 75% in size
Target sequence (Q96KQ7 913-1193 limits assumed): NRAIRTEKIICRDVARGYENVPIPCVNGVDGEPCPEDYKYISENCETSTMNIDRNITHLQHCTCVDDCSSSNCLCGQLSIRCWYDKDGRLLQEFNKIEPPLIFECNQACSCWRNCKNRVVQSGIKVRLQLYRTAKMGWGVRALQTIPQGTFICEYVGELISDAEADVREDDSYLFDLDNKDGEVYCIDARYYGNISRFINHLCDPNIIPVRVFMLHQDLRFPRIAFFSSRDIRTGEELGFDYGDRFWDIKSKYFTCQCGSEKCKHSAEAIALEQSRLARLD
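Chemiluminescent proximity detection of H3K9 monomethylation, read after 10 min bead incubation in the dark. Reaction: 20 nM G9a, 500 nM biotin-H3K9 peptide, 20 uM SAM cofactor, 2 h, room temperature, following 15 min enzyme-compound preincubation.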
BAZ2B block = BAZ2B (human) inhibition. Q9UIF8. 360,000 tested, 4.4% active. AlphaScreen BAZ2B-H3K14Ac peptide displacement. Potency, µM (doses to about 114 µM), for inactives: at the top dose activity change, negative = inhibition, usual class: inhibitors; further: on the % scale 0 is the no-effect control and ±100 the full control effect; nearly all actives have a fitted effect of over 60% in size
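BAZ2B (50 nM) with biotin-H3(5-23)K14Ac peptide (50 nM) in PBS pH 7.4, 0.01% Tween-20, preformed 30 min, then compound 30 min at room temperature; top concentration 110uM. AlphaScreen streptavidin donor/nickel chelate acceptor beads (10 ug/mL final), 20 min dark, signal read.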
The depositor's hits bear a star; ? = inconclusive; . = no result given; [ ] = another dose, or the depositor's remark. A selection: hits, their analogues and other compounds. The true share with any hit is near 12%. The call rests on the fitted dose curve; in most records, active means well fitted curve in the direction sought with a large enough effect; inconclusive means small, poorly fitted or top-dose-only effect, or another doubt; inactive means no such curve, though single readings can be large; an effect the other way counts as inactive or inconclusive. Potency means the concentration at half of the fitted maximal effect.

SMILES	JMJD2A Tudor	PLK1 PBD block	HP1b binding inh	Sfp PPTase inh	G9a block	BAZ2B block
CCc1ccc(N2C(=O)CC(N(CC3CCCO3)C(=O)/C=C/C(=O)O)C2=O)cc1 (centres undefined)	-33.6%	-14.9%	20.4%	-4.0%	89.1µM*	-4.2%
NN1C(=O)/C(=C2/Sc3ccccc3N2CCCS(=O)(=O)O)SC1=S	?	-27.7%	-23.2%	-16.4%	39.8µM*	79.4µM*
Cc1cc(O)c(/C=N/Nc2cccc(Cl)c2)c(=O)o1	-26.0%[11.4 µM]	-15.5%	36.4%	-15.4%	2.24µM*	-7.2%
CCOC(=O)C1NN=C(C(=O)c2ccccc2)C1c1ccc(OC)cc1 (centres undefined)	-11.4%	-7.5%	29.5%	-1.8%	-7.3%[59 µM]	-26.3%
CCOc1ccccc1CNC(=O)CCC(=O)N1CCSc2ccccc21	-15.4%	.	33.1%	.	-26.0%[59 µM]	-29.2%
Cc1nc2nc(SCC(=O)Nc3cccc(Cl)c3)nn2c(C)c1Cc1ccccc1	-6.4%	.	22.2%	.	5.6%[59 µM]	4.3%
Cc1cc(O)c(/C=N/OCc2ccc(Cl)cc2Cl)c(=O)o1	?	?	9.6%	-2.1%	20µM*	1.0%
Cc1nc(N2C(=O)C(=O)/C(=C(/O)c3ccccc3)C2c2ccco2)sc1C (centres undefined)	?	-21.7%	5.4%	14.1%	?	-0.4%
CC1CCCC(C)N1/N=C/c1cc(Br)c(O)c(Br)c1 (centres undefined)	.	.	.	56.2µM*	5.62µM*	-23.4%
CCOC(=O)C1CCN(C(=O)Cc2ccccc2OC)CC1	-5.4%	-9.2%	16.8%	1.7%	-12.6%	-13.2%
CSCC[C@H](NC(=O)[C@H](CCCN=C(N)N)NC(=O)[C@@H]1CCCN1C(=O)[C@H](Cc1ccccc1)NC(=O)[C@H](C)NC(=O)[C@H](CC(C)C)NC(=O)[C@H](Cc1ccc(O)cc1)NC(=O)[C@H](CC(N)=O)NC(=O)[C@@H](N)CCSC)C(N)=O	.	.	.	6.1%	.	.
CCCS(=O)(=O)c1nc(S(=O)(=O)c2ccc(C)cc2)c(NCc2ccccn2)s1	-4.8%	-1.3%	49.5%	-4.4%	35.5µM*	-0.3%
CN(CC(=O)Nc1ccccc1Sc1ccccc1)C1CCCCC1	74.6%	-18.2%	123.0%	-18.2%	96.4%[59 µM]	47.6%
O=C(NCCc1ccc(Cl)cc1)C(=O)NCC(c1ccco1)S(=O)(=O)c1ccc(Cl)cc1 (centres undefined)	8.8%	.	39.6%	.	12.1%[59 µM]	-2.2%
Cc1c(C(=O)NCc2ccccc2)sc2nc3n(c(=O)c12)CCCCC3	?	.	33.2%	.	10µM*	?
O=C1NC(=O)C(=Cc2ccco2)S1	-12.4%	-8.2%	19.0%	.	.	.
Cc1ccc(Sc2ccc(/C=C3/C(=O)NN(c4ccccc4)C3=O)o2)cc1	?	5.97µM*	6.3%	-4.6%	-24.1%[59 µM]	?
O=C(/C=C/c1cc[n+](CC(=O)c2ccc3cccc4c3c2CC4)cc1)c1ccc2cccc3c2c1CC3	-18.4%[11.4 µM]	18.9µM*	7.9%	35.5µM*	39.8µM*	?
CC[n+]1ccc(/C=C2\Sc3ccccc3N2CCCS(=O)(=O)[O-])c2ccccc21	?	-23.3%	?	-10.5%	.	50.1µM*
O=S(=O)(Nc1ccc(S(=O)(=O)N2CCOCC2)cc1)c1ccc(Br)cc1	-9.0%	-5.1%	5.4%	14.7%	-13.4%	-1.9%
CN(N)C(=S)NCc1ccccc1	-15.4%	-7.7%	62.0%	-16.5%	-1.6%[2.33 µM]	5.7%
Cc1cc(C(=O)N/N=C/c2cccn2C)n[nH]1	-3.4%	-3.1%	20.0%	8.2%	?	-26.8%
O=S(=O)(Nc1cccc(-c2ccc(N3CCCCC3)nn2)c1)c1ccc(Cl)s1	-20.4%	.	20.8%[57 µM]	.	-6.7%[59 µM]	-9.0%
CCc1c(C)sc(NC(=S)N2CCN(C(=O)C3CCCO3)CC2)c1C(=O)OC (centres undefined)	?	-11.7%	?	-24.0%	50.1µM*	?
O=[N+]([O-])c1ccc(O)c(/C=N/n2cnnc2)c1	-27.2%	-12.5%	14.0%	-0.4%	44.7µM*	2.3%
COc1nc(/C(N)=N/O)nc(N2CCCCC2)n1	?	-12.8%	66.0%	79.4µM*	?	?

Source: PubChem BioAssay (National Center for Advancing Translational Sciences (NCATS))
